# In the supplement of paper PMC8253809:
# “And” between values parts separate entries of the source, which are not always exact repeats. Equal entries are not always repeated.
# Legend:
# Assay in all cases: growth inhibition (% activity, log2 RLU normalised to DMSO / staurosporine); higher = more growth inhibition
# Details in all cases: 33 µM
# DIPGX29 = test system: DIPGX29 (H3.3 K27M diffuse intrinsic pontine glioma line)
# Outline: (§1)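 For each approved drug, the growth-inhibition value is the replicate median of per-plate normalised CellTiter-Glo data. Luminescence was log2-transformed and expressed as % activity between solvent and positive control wells. Drugs were applied in triplicate at a single final concentration of about 33 μM for 7 days at 37 °C, 5% CO2 to pHGG cell lines and H9-derived neural stem cells.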
# DIPGX37 = test system: DIPGX37 (H3.3 K27M diffuse intrinsic pontine glioma line)
# Outline: as §1
# DIPGX7 = test system: DIPGX7 (H3.3 K27M diffuse intrinsic pontine glioma line)
# Outline: as §1
# DIPGX9 = test system: DIPGX9 (diffuse intrinsic pontine glioma line)
# Outline: as §1
# HGGX39 = test system: HGGX39 (paediatric high-grade glioma line)
# Outline: as §1
# HGGX6 = test system: HGGX6 (H3.3 G34R paediatric high-grade glioma line)
# Outline: as §1
# HNSC = test system: HNSC
# Outline: as §1
# SUDIPGIV = test system: SUDIPGIV (diffuse intrinsic pontine glioma line)
# Outline: as §1
# SUDIPGVI = test system: SUDIPGVI (diffuse intrinsic pontine glioma line)
# Outline: as §1
# SUDIPGXIII = test system: SUDIPGXIII (diffuse intrinsic pontine glioma line)
# Outline: as §1
smiles,measurement,setting,value
CCOC(=O)C1=C(C)NC(C)=C(C(=O)OC)C1c1cccc([N+](=O)[O-])c1 (stereo not given),growth inhibition,DIPGX29,-2.41%
same,growth inhibition,DIPGX37,0.972%
same,growth inhibition,DIPGX7,1.75%
same,growth inhibition,DIPGX9,-2.12%
same,growth inhibition,HGGX39,0.389%
same,growth inhibition,HGGX6,-2.9%
same,growth inhibition,HNSC,37.3%
same,growth inhibition,SUDIPGIV,-0.292%
same,growth inhibition,SUDIPGVI,-8.45%
same,growth inhibition,SUDIPGXIII,2.39%
Nc1ccn(C[C@@H](CO)OCP(=O)(O)O)c(=O)n1,growth inhibition,DIPGX29,1.21%
same,growth inhibition,DIPGX37,2.43%
same,growth inhibition,DIPGX7,1.32%
same,growth inhibition,DIPGX9,1.05%
same,growth inhibition,HGGX39,-0.556%
same,growth inhibition,HGGX6,-0.434%
same,growth inhibition,HNSC,3.12%
same,growth inhibition,SUDIPGIV,2.09%
same,growth inhibition,SUDIPGVI,1.15%
same,growth inhibition,SUDIPGXIII,1.19%
C[C@@H]1C/C=C/C=C/C=C/C=C/[C@H](O[C@@H]2O[C@H](C)[C@@H](O)[C@H](N)[C@@H]2O)C[C@@H]2O[C@](O)(C[C@@H](O)C[C@H]3O[C@@H]3/C=C/C(=O)O1)C[C@H](O)[C@H]2C(=O)O,growth inhibition,DIPGX29,1.2%
same,growth inhibition,DIPGX37,2.42%
same,growth inhibition,DIPGX7,1.64%
same,growth inhibition,DIPGX9,1.2%
same,growth inhibition,HGGX39,1.86%
same,growth inhibition,HGGX6,0.734%
same,growth inhibition,HNSC,-0.468%
same,growth inhibition,SUDIPGIV,0.119%
same,growth inhibition,SUDIPGVI,3.23%
same,growth inhibition,SUDIPGXIII,0.668%
Cc1cc(C2CCCCC2)n(O)c(=O)c1,growth inhibition,DIPGX29,68.5% and 63.3%
same,growth inhibition,DIPGX37,7.69% and 8.51%
same,growth inhibition,DIPGX7,54.5% and 43.2%
same,growth inhibition,DIPGX9,68.8% and 56.5%
same,growth inhibition,HGGX39,8.59% and 9.1%
same,growth inhibition,HGGX6,67.5% and 63.6%
same,growth inhibition,HNSC,81.5% and 63.9%
same,growth inhibition,SUDIPGIV,13.4% and 8.52%
same,growth inhibition,SUDIPGVI,-4.21% and -2.85%
same,growth inhibition,SUDIPGXIII,21.3% and 10.6%
Nc1nc2[nH]cc(CCc3ccc(C(=O)N[C@@H](CCC(=O)O)C(=O)O)cc3)c2c(=O)[nH]1,growth inhibition,DIPGX29,1.3%
same,growth inhibition,DIPGX37,1.02%
same,growth inhibition,DIPGX7,2.83%
same,growth inhibition,DIPGX9,0.403%
same,growth inhibition,HGGX39,-0.372%
same,growth inhibition,HGGX6,-2.22%
same,growth inhibition,HNSC,-0.517%
same,growth inhibition,SUDIPGIV,2.12%
same,growth inhibition,SUDIPGVI,-1.22%
same,growth inhibition,SUDIPGXIII,1.32%
Nc1c(CC(=O)O)cccc1C(=O)c1ccccc1,growth inhibition,DIPGX29,-1.69%
same,growth inhibition,DIPGX37,-2.54%
same,growth inhibition,DIPGX7,-0.79%
same,growth inhibition,DIPGX9,-0.667%
same,growth inhibition,HGGX39,-0.264%
same,growth inhibition,HGGX6,-1.13%
same,growth inhibition,HNSC,-2.43%
same,growth inhibition,SUDIPGIV,-5.49%
same,growth inhibition,SUDIPGVI,-5.35%
same,growth inhibition,SUDIPGXIII,1.21%
COC(=O)C1=C(C)NC(C)=C(C(=O)OC2CCCN(Cc3ccccc3)C2)C1c1cccc([N+](=O)[O-])c1 (stereo not given),growth inhibition,DIPGX29,3.05%
same,growth inhibition,DIPGX37,0.403%
same,growth inhibition,DIPGX7,2.15%
same,growth inhibition,DIPGX9,3.22%
same,growth inhibition,HGGX39,6.94%
same,growth inhibition,HGGX6,-0.555%
same,growth inhibition,HNSC,33.4%
same,growth inhibition,SUDIPGIV,3.22%
same,growth inhibition,SUDIPGVI,-1.31%
same,growth inhibition,SUDIPGXIII,2.1%
Cc1ccc(-n2[nH]c(C)c(N=Nc3cccc(-c4cccc(C(=O)O)c4)c3O)c2=O)cc1C,growth inhibition,DIPGX29,-2.95%
same,growth inhibition,DIPGX37,-1.98%
same,growth inhibition,DIPGX7,0.213%
same,growth inhibition,DIPGX9,-1.59%
same,growth inhibition,HGGX39,-1.34%
same,growth inhibition,HGGX6,-2.27%
same,growth inhibition,HNSC,13.7%
same,growth inhibition,SUDIPGIV,-2.64%
same,growth inhibition,SUDIPGVI,-2.5%
same,growth inhibition,SUDIPGXIII,1.95%
CC1=NN(c2ccccc2)C(=O)C1,growth inhibition,DIPGX29,-3.36%
same,growth inhibition,DIPGX37,-1.06%
same,growth inhibition,DIPGX7,-0.361%
same,growth inhibition,DIPGX9,-0.407%
same,growth inhibition,HGGX39,-0.249%
same,growth inhibition,HGGX6,-3.17%
same,growth inhibition,HNSC,-4.84%
same,growth inhibition,SUDIPGIV,1.69%
same,growth inhibition,SUDIPGVI,-1.55%
same,growth inhibition,SUDIPGXIII,-0.303%
C=CC[N+]1([C@H]2C[C@H]3[C@@H]4CC[C@H]5C[C@H](O)[C@@H](N6CCOCC6)C[C@]5(C)[C@H]4CC[C@]3(C)[C@H]2OC(C)=O)CCCC1,growth inhibition,DIPGX29,-0.303%
same,growth inhibition,DIPGX37,-0.692%
same,growth inhibition,DIPGX7,1.36%
same,growth inhibition,DIPGX9,0.151%
same,growth inhibition,HGGX39,4.24%
same,growth inhibition,HGGX6,1.87%
same,growth inhibition,HNSC,2.05%
same,growth inhibition,SUDIPGIV,-0.149%
same,growth inhibition,SUDIPGVI,0.535%
same,growth inhibition,SUDIPGXIII,1.02%
COCCCC/C(=N\OCCN)c1ccc(C(F)(F)F)cc1,growth inhibition,DIPGX29,1.49%
same,growth inhibition,DIPGX37,4.31%
same,growth inhibition,DIPGX7,1.46%
same,growth inhibition,DIPGX9,3.17%
same,growth inhibition,HGGX39,4.47%
same,growth inhibition,HGGX6,-0.782%
same,growth inhibition,HNSC,-3.83%
same,growth inhibition,SUDIPGIV,2.23%
same,growth inhibition,SUDIPGVI,0.798%
same,growth inhibition,SUDIPGXIII,2.91%
NC(N)=Nc1nc(CSCC/C(N)=N/S(N)(=O)=O)cs1,growth inhibition,DIPGX29,-1.68%
same,growth inhibition,DIPGX37,-1.77%
same,growth inhibition,DIPGX7,-1.85%
same,growth inhibition,DIPGX9,-0.682%
same,growth inhibition,HGGX39,-0.78%
same,growth inhibition,HGGX6,-1.75%
same,growth inhibition,HNSC,-0.722%
same,growth inhibition,SUDIPGIV,-1.56%
same,growth inhibition,SUDIPGVI,-8.72%
same,growth inhibition,SUDIPGXIII,-0.00988%
C[C@H]1O[C@H](O[C@H]2[C@H](O)[C@@H](O)[C@@H](O[C@H]3[C@H](O)[C@@H](O)C(O)O[C@@H]3CO)O[C@@H]2CO)[C@H](O)[C@@H](O)[C@@H]1N[C@H]1C=C(CO)[C@@H](O)[C@H](O)[C@H]1O (stereo not given in full),growth inhibition,DIPGX29,-1.13%
same,growth inhibition,DIPGX37,-1.58%
same,growth inhibition,DIPGX7,-0.631%
same,growth inhibition,DIPGX9,-1.81%
same,growth inhibition,HGGX39,-1.75%
same,growth inhibition,HGGX6,-0.366%
same,growth inhibition,HNSC,-2.81%
same,growth inhibition,SUDIPGIV,-2.71%
same,growth inhibition,SUDIPGVI,-0.59%
same,growth inhibition,SUDIPGXIII,-0.463%
CCCCC1C(=O)N(c2ccccc2)N(c2ccccc2)C1=O,growth inhibition,DIPGX29,-0.206%
same,growth inhibition,DIPGX37,-1.51%
same,growth inhibition,DIPGX7,-0.44%
same,growth inhibition,DIPGX9,-1.82%
same,growth inhibition,HGGX39,-1.47%
same,growth inhibition,HGGX6,-2.46%
same,growth inhibition,HNSC,0.0851%
same,growth inhibition,SUDIPGIV,-3.3%
same,growth inhibition,SUDIPGVI,-4.73%
same,growth inhibition,SUDIPGXIII,-0.592%
Clc1ccc(C(c2ccccc2Cl)C(Cl)Cl)cc1 (stereo not given),growth inhibition,DIPGX29,-1.94%
same,growth inhibition,DIPGX37,-1.47%
same,growth inhibition,DIPGX7,-1.72%
same,growth inhibition,DIPGX9,-0.6%
same,growth inhibition,HGGX39,-0.428%
same,growth inhibition,HGGX6,-0.0252%
same,growth inhibition,HNSC,-1.09%
same,growth inhibition,SUDIPGIV,-1.24%
same,growth inhibition,SUDIPGVI,-1.05%
same,growth inhibition,SUDIPGXIII,1.43%
CC(=O)Nc1ncc([N+](=O)[O-])s1,growth inhibition,DIPGX29,-0.525%
same,growth inhibition,DIPGX37,-1.35%
same,growth inhibition,DIPGX7,-1.25%
same,growth inhibition,DIPGX9,-0.952%
same,growth inhibition,HGGX39,1.46%
same,growth inhibition,HGGX6,1.88%
same,growth inhibition,HNSC,-5.25%
same,growth inhibition,SUDIPGIV,-1.68%
same,growth inhibition,SUDIPGVI,-0.127%
same,growth inhibition,SUDIPGXIII,11.8%
CNC(CC(C)C)C(=O)NC1C(=O)NC(CC(N)=O)C(=O)NC2C(=O)NC3C(=O)NC(C(=O)NC(C(=O)O)c4cc(O)cc(O)c4-c4cc3ccc4O)C(O)c3ccc(c(Cl)c3)Oc3cc2cc(c3OC2OC(CO)C(O)C(O)C2OC2CC(C)(N)C(O)C(C)O2)Oc2ccc(cc2Cl)C1O (stereo not given),growth inhibition,DIPGX29,-1.35%
same,growth inhibition,DIPGX37,-1.91%
same,growth inhibition,DIPGX7,-1.76%
same,growth inhibition,DIPGX9,-1.16%
same,growth inhibition,HGGX39,-1.53%
same,growth inhibition,HGGX6,-2.38%
same,growth inhibition,HNSC,-0.899%
same,growth inhibition,SUDIPGIV,-0.924%
same,growth inhibition,SUDIPGVI,-4.84%
same,growth inhibition,SUDIPGXIII,-0.803%
CC(=O)[C@H]1CC[C@H]2[C@@H]3C=CC4=CC(=O)CC[C@@]4(C)[C@@H]3CC[C@]12C,growth inhibition,DIPGX29,-0.886%
same,growth inhibition,DIPGX37,4.22%
same,growth inhibition,DIPGX7,-0.136%
same,growth inhibition,DIPGX9,0.45%
same,growth inhibition,HGGX39,1.86%
same,growth inhibition,HGGX6,-2.88%
same,growth inhibition,HNSC,6.39%
same,growth inhibition,SUDIPGIV,2.11%
same,growth inhibition,SUDIPGVI,0.865%
same,growth inhibition,SUDIPGXIII,-1.05%
O=C[C@H](O)[C@@H](O)[C@H](O)CO,growth inhibition,DIPGX29,1.32%
same,growth inhibition,DIPGX37,0.386%
same,growth inhibition,DIPGX7,0.91%
same,growth inhibition,DIPGX9,1.55%
same,growth inhibition,HGGX39,1.07%
same,growth inhibition,HGGX6,1.49%
same,growth inhibition,HNSC,0.405%
same,growth inhibition,SUDIPGIV,-0.641%
same,growth inhibition,SUDIPGVI,-1.35%
same,growth inhibition,SUDIPGXIII,-0.863%
CCC(C)C1OC2(CCC1C)CC1CC(CC=C(C)C(OC3CC(OC)C(OC4CC(OC)C(O)C(C)O4)C(C)O3)C(C)C=CC=C3COC4C(O)C(C)=CC(C(=O)O1)C34O)O2 (stereo not given),growth inhibition,DIPGX29,3.13%
same,growth inhibition,DIPGX37,0.396%
same,growth inhibition,DIPGX7,1.82%
same,growth inhibition,DIPGX9,2.33%
same,growth inhibition,HGGX39,3.17%
same,growth inhibition,HGGX6,15.6%
same,growth inhibition,HNSC,27.4%
same,growth inhibition,SUDIPGIV,0.217%
same,growth inhibition,SUDIPGVI,3.51%
same,growth inhibition,SUDIPGXIII,47.6%
